Results: PubChem BioAssay AID540267 (National Center for Advancing Translational Sciences (NCATS), 2011)
Hit rate of the full screen: of about 340,000 compounds, about 530 (0.16%) were called active. Another 2% or so got no clear call; they are omitted. The list comes from a sample in which actives are over-represented; it also holds similar structures and randomly drawn compounds. Unmarked numbers belong to inactive results. Rule as the data show it: active = activity change below about -80%; inconclusive = between about -30% and that limit; inactive = weaker than that.

Test: Small Molecules that selectively kill Giardia lamblia: qHTS;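 also: parasites exposed to compound for two days anaerobically before the ATP read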
Conditions: Giardia lamblia trophozoite viability; at 7.66 µM; stronger effect = lower value
In short: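 Media and compound were dispensed first, then trophozoites at 100 cells/well; plates sat 48 hrs at 37 deg C without oxygen before ATP luminescence reagent was added and read after 15-30 min at room temperature.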
% is scaled to controls: 0 for no effect and ±100 for the full control effect.

SMILES	activity change
CS(=O)(=O)N(Cc1ccc(Cl)cc1)c1ccc(C(=O)NCCSCc2ccco2)cc1	4.68%
COC(=O)c1ccc(OCC(O)CN(CCO)CC(O)Cn2ccc3ccccc32)cc1 (stereo not drawn)	8.7%
N/C(=N\OC(=O)Cc1ccccc1[N+](=O)[O-])c1ccc(Br)cc1	-8.48%
COc1ccc(Cn2c(=O)[nH]c3cc(C(=O)N4CCN(C(=O)c5ccco5)CC4)ccc3c2=O)cc1	-2.35%
CC1(C)CCc2cc(S(=O)(=O)N3CCN(c4nc(-c5cccs5)nc5ccccc45)CC3)ccc2O1	-0.147%
CC1CC(C)CN(c2oc(-c3ccc(OCc4ccc(Cl)cc4)cc3)nc2C#N)C1 (stereo not drawn)	25.3%
CCN(CC)S(=O)(=O)c1ccc(N2CCOCC2)c(NC(=O)c2ccc(=O)n(C)n2)c1	-7.96%
CN(CC(=O)Nc1ccc(OC(F)(F)F)cc1)C(=O)C1CCC1	29.9%
Cc1ncc([N+](=O)[O-])n1CCOC(=O)c1ccc(Br)cc1	-80.4% (active)
NCCCNC(=S)NCCCN(Cc1ccc(Cl)cc1)c1ccc(Br)cn1	-3.06%
CCOC(=O)CSc1nnc(CNC(=O)c2ccco2)n1-c1ccc(F)cc1	-0.714%
CC(=NNC(=O)c1ccncc1)c1ccc(Cl)c(Cl)c1	-4.59%
Cc1noc(C)c1NC(=O)Nc1cccc2c1O[C@H](CN(C)C(=O)Nc1ccccc1)[C@@H](C)CN([C@H](C)CO)C2=O	8.07%
Oc1ccc(Cl)cc1C1C=C(c2ccc3c(c2)OCO3)NC(c2ccc(F)c(Br)c2)N1 (stereo not drawn)	-24.8%
CCc1nn(CC(=O)N2CCN(CC)CC2)c(=O)c2cccn12	-17.4%
O=C(N/N=C/c1ccc([N+](=O)[O-])o1)c1cn(-c2ccccc2)nc1-c1ccc(F)cc1	-93% (active)
CC(=O)Nc1ccc(S(=O)(=O)N2N=NC3C2C2CC4C3(CN(C(=O)OC(C)(C)C)S4(=O)=O)O2)cc1 (stereo not drawn)	-7.9%
CN(CCO)c1ccc(/C=N/Nc2nncc3ccccc23)cc1	-87.9% (active)
O=C1C[C@@H](c2ccc3ccccc3c2)N1S(=O)(=O)c1ccccc1[N+](=O)[O-]	0.869%
CCOc1ccc(N(C)Cc2cc(=O)oc3ccc(OC)cc23)cc1	0.548%

SMILES	activity change
COc1ccc(-n2cnc3cc(NCc4ccco4)ccc32)cc1	-16.4%
CCCN1CCC(=O)N(C(CSc2ccc(C)cc2)Cc2ccccc2)CC1 (stereo not drawn)	13%
Cc1ccc(CNC(=O)C2(C(F)(F)F)C/C(=C\CCO)CCCO2)o1 (stereo not drawn)	-14.6%
CN(C)S(=O)(=O)c1cc(C(=O)Nc2ccn(C)n2)c(Cl)cc1Cl	4.66%
Cc1ccc(S(=O)(=O)N2CCN(c3nc(-n4cnc5ccccc54)nc4ccccc34)CC2)cc1	11.1%
C=CCn1c(CCNC(=O)c2ccccc2F)nnc1SCC(=O)Nc1ccc(OC)cc1	1.96%
COc1ccc(C2/C=C\CN(C(=O)c3ccc(C)cc3)C(Cc3ccccc3)C(=O)N2Cc2ccc(F)cc2)cc1 (stereo not drawn)	28.8%
O=C(O)C1CC=CC2CCN(C3CCCCC3)C(=O)C21 (stereo not drawn)	-16.4%
CCCCN(C1CCS(=O)(=O)C1)S(=O)(=O)c1ccc(C(C)C)cc1 (stereo not drawn)	-8.89%
O=C(Cc1ccccc1)Nc1c(C(=O)N2CCCCCC2)cnn1-c1ccccc1	7.39%
COc1ccc2c(c1)CC[C@@H]1[C@@H]2CC[C@]2(C)C(=O)CC[C@@H]12	2.55%
O=S(=O)(c1cccc(C(F)(F)F)c1)N1CCN(c2nc(-c3cccs3)nc3ccccc23)CC1	27.4%
COc1ccc(CN2CCC(=O)c3ccccc3S2(=O)=O)cc1	-21.5%
COc1ccc2nc(N3CCN(C(=O)c4ccc([N+](=O)[O-])o4)CC3)sc2c1	-98.8% (active)
O=C(c1ccc(N2CCOCC2)c([N+](=O)[O-])c1)N1CCN(c2ccccc2F)CC1	8.07%
CCN(CC)c1nc(C#N)nc(OC)n1	-9.05%
COc1ccc(-c2ccc(OC)c(C3C4C=CCC(C)C4C(=O)N3Cc3ccccc3)c2)cc1C (stereo not drawn)	12.9%
COc1ccc(OCCn2ccnc2C)cc1	8.15%
C/C(=N\Nc1nncc2ccccc12)c1ccc(Cl)c([N+](=O)[O-])c1	-7.6%
O=C(NCCCN1CCOCC1)c1cn(-c2ccccc2)nc1-c1ccc(F)cc1	-14.8%

SMILES	activity change
CCCC1OC23CCCCC2C(C#N)(C#N)C1(C#N)C(=N)O3 (stereo not drawn)	1.74%
CCCN1CCC(=O)N(C(CSc2ccc(OC)cc2)Cc2ccccc2)CC1 (stereo not drawn)	-25.3%
CCC(=O)c1ccc(OCC(=O)N(CC)CC2COc3ccccc3O2)cc1 (stereo not drawn)	5.76%
Cc1n[nH]c(C)c1S(=O)(=O)N1CCCC(C(=O)NCC2COc3ccccc3O2)C1 (stereo not drawn)	1.3%
O=C(NCc1ccccn1)[C@]1(C(F)(F)F)C[C@H](CCc2ccccc2)CCCO1	-0.242%
CCNC(=O)Nc1ccc(S(=O)(=O)Nc2cnc(C)nc2C)cc1	-28.2%
COc1cc2nc(CN(C)Cc3ccc(F)cc3)[nH]c(=O)c2cc1OC	1.83%
COc1ccc(C(CCN2CCOCC2)c2c(OC)cc(OC)c3c2OC(=O)CC3c2ccc(OC)cc2)cc1 (stereo not drawn)	12.9%
CCN(CC)S(=O)(=O)c1ccc(N2CCCC2)c(NC(=O)c2ccc([N+](=O)[O-])o2)c1	-96.4% (active)
COc1cccc(/C=N\Nc2nncc(-c3ccccc3)n2)c1	5.7%
COC(=O)C1=C(C)N(C)C(=S)NC1c1ccccc1 (stereo not drawn)	-6.21%
CC(=O)N1CCc2c(sc(NC(=O)CCS(=O)(=O)c3ccccc3)c2C#N)C1	-1.29%
Cc1nnc(SC(C(=O)Nc2cc(Cl)cc(Cl)c2)c2ccccc2)[nH]c1=O (stereo not drawn)	24.1%
CC1(C)OC(=O)N2CCc3ccccc3C21C (stereo not drawn)	-12.9%
COc1ccc2c(C)cc(SCC(=O)NCC3CCCO3)nc2c1 (stereo not drawn)	-1.83%
Cc1cccc(/C=N/NC(=O)CNc2cccc3ccccc23)n1	-9.25%
CCOc1ccc(C(C)=O)cc1CSc1nnc(-c2ccncc2)n1CCOC	1.79%
COc1ccc(-c2ccc(C3C4C=CCCC4(C)C(=O)N3Cc3ccccc3)c(F)c2)cc1OC (stereo not drawn)	5.8%
